Laboratory results taken from PubChem BioAssay (NCATS).
Records with an inconclusive call do not appear. Entries that show only a call come without a potency. Active and inactive are the calls of the source. Calls come from the whole dose curve; as a rule, active = well fitted curve in the direction sought with a large enough effect; inconclusive = small, poorly fitted or top-dose-only effect, or another doubt; inactive = no such curve, though single readings can be large; an effect the other way counts as inactive or inconclusive.

Legend:
[1] = qHTS for Inhibitors of Plasmodium falciparum (GB4) proliferation (AID 504315); note: nearly all actives have a fitted effect of over 50% in size; details: P. falciparum GB4 in erythrocytes, SYBR Green DNA, 72 h; series mostly up to 6.7 µM
Outline: (§1)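 Parasite growth measured as SYBR Green DNA fluorescence (ex 485, em 535 nm) after overnight lysis following 72 h culture at 37 °C, 0.3% parasitemia, 2.5% hematocrit. Values normalized against DMSO and 0.29 uM artemisinin controls, with plate-stack correction.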

[2] = qHTS for Inhibitors of Plasmodium falciparum (HB3) proliferation (AID 504318); note: nearly all actives have a fitted effect of over 60% in size; details: P. falciparum HB3 in erythrocytes, SYBR Green DNA, 72 h; series mostly up to 7.21 µM
Outline: as §1

[3] = qHTS for Inhibitors of Plasmodium falciparum (CP250) proliferation (AID 504320); details: P. falciparum CP250 in erythrocytes, SYBR Green DNA, 72 h; series mostly up to 6.7 µM
Outline: as §1

[4] = qHTS for Inhibitors of Plasmodium falciparum (7G8) proliferation (AID 504316); note: nearly all actives have a fitted effect of over 65% in size; details: P. falciparum 7G8 in erythrocytes, SYBR Green DNA, 72 h; series mostly up to 6.7 µM
Outline: as §1
Potency is the fitted concentration of half-maximal effect.

| Compound | Potency [1] | Potency [2] | Potency [3] | Potency [4] |
| --- | --- | --- | --- | --- |
| C[C@H]1Cc2c(-c3ccccc3)nc3c(c2CO1)CN(C(=O)c1cc(I)ccc1F)CC3 | inactive | inactive | inactive | – |
| CCCCC1=CC2=CC(=O)C(C)(OC(=O)CC)C(=O)C2=CN1CC(C)C (stereo not drawn) | inactive | – | inactive | inactive |
| CC1(C)O[C@@H]2[C@@H](O1)C(c1ccccc1)(c1ccccc1)OP(=O)(O)OC2(c1ccccc1)c1ccccc1 | inactive | inactive | inactive | – |
| COC(=O)C1=C(C(=O)OC)[C@@H]2Nc3ccccc3[C@@]23C[C@@H](C(=O)OC)N(C(=O)c2cccs2)C3=N1 | inactive | – | inactive | inactive |
| CCCC[C@]12Cc3cc(OC)c(OC)cc3[C@H](O1)C1=C(O2)C(=O)c2ccccc2C1=O | 1690 nM (active) | – | inactive | 1510 nM (active) |
| COC(=O)[C@]1(C)C=C[C@@H](C)[C@H](c2ccccc2Br)N1C(=O)C(F)(F)F | inactive | inactive | inactive | – |
| COC(=O)CCC(=O)OC1(C)C(=O)C2=CN(CCc3c[nH]c4ccccc34)C(c3ccc(OC)cc3)=CC2=C(Br)C1=O (stereo not drawn) | inactive | inactive | inactive | – |
| CCCCc1nc2c(c3c1C[C@H](C)OC3)CN(C(=O)Cc1cccc(OC)c1)CC2 | inactive | inactive | inactive | – |
| C=CCN1C=C2C(=O)C(C)(OC(=O)c3cccs3)C(=O)C=C2C=C1CCCC(=O)OC (stereo not drawn) | inactive | – | inactive | inactive |
| CCCCC1=CC2=CC(=O)C(C)(OC(=O)CC)C(=O)C2=CN1CCc1c[nH]c2ccccc12 (stereo not drawn) | inactive | – | inactive | inactive |
| O=C(C=Cc1ccc2c(c1)OCO2)c1ccccc1 | inactive | inactive | inactive | – |
| COC(=O)[C@H]1[C@@H](C)N(Cc2ccccc2)C(=O)N[C@H]1c1ccccc1 | inactive | inactive | inactive | – |
| COC(=O)C1=C(C(=O)OC)[C@@H]2Nc3ccccc3[C@@]23C[C@@H](C(=O)OC)N(C(=O)c2ccco2)C3=N1 | inactive | – | inactive | inactive |
| CCCCCCCc1cc2ccccc2c2c(C(=O)OC)c(-c3ccccc3)c(C(=O)OC)n12 | inactive | – | inactive | inactive |
| C#CCCCON=C1C[C@@H](O)[C@@H](O)[C@@H]2[C@H]3C(=O)N([C@@H](C)c4ccccc4)C(=O)[C@@H]3CC[C@H]12 | inactive | – | inactive | – |
| COC(=O)[C@@H]1[C@@H](C)N(CCc2cc(OC)c(OC)c(OC)c2)C(=O)N[C@H]1c1ccccc1 | inactive | – | inactive | – |
| C[C@H]1Cc2c(COc3ccccc3)nc3c(c2CO1)CN(S(=O)(=O)c1ccc(Cl)c2nonc12)CC3 | inactive | inactive | inactive | – |
| CCCNC(=O)N1C2=NC(C(=O)OC)=C(C(=O)OC)[C@@H]3N(C)c4ccccc4[C@]23C[C@H]1C(=O)OC | inactive | – | inactive | inactive |
| COC(=O)C1=C(C)N(CCc2cc(OC)c(OC)c(OC)c2)C(=O)N[C@H]1c1ccccc1 | inactive | – | inactive | inactive |
| COC(=O)[C@@H]1CC[C@H](C)[C@@H](c2ccc(C)cc2)N1C(=O)c1ccc(C=NO[C@@H](C)c2cc(-c3c(C)cc(C)cc3C)no2)cc1 | 1690 nM (active) | – | 1690 nM (active) | – |
| COC(=O)C1=C(C(=O)OC)[C@@H]2N(Cc3ccccc3)c3ccccc3[C@@]23C[C@@H](C(=O)OC)N(S(=O)(=O)c2ccc4c(c2)OCCN4C)C3=N1 | 1510 nM (active) | 1200 nM (active) | 1510 nM (active) | – |
| COC(=O)N[C@@H](c1ccccc1)[C@]1(C(=O)OC)CCCC1=O | inactive | inactive | inactive | – |
| COC(=O)N1C2=C(c3ccccc3[C@@H]1CC(=O)Nc1ccc3ccc4cccc5ccc1c3c45)[C@@H]1C(=O)N(c3ccccc3)C(=O)[C@@H]1[C@H](C)C2 | 1510 nM (active) | 2130 nM (active) | 1510 nM (active) | – |
| CCCCC1=CC2=CC(=O)C(C)(OC(=O)CC)C(=O)C2=CN1c1ccncc1 (stereo not drawn) | inactive | inactive | inactive | – |
| CCCCc1nc2c(c3c1C[C@H](C)OC3)CN(C(=O)NCCc1c[nH]c3ccccc13)CC2 | inactive | – | inactive | inactive |
| COc1ccc([C@]23Cc4cc(OC)c(OC)cc4[C@H](O2)c2c(c4ccccc4oc2=O)O3)cc1 | inactive | inactive | inactive | – |
| CC1(OC(=O)CCc2ccccc2)C(=O)C=C2C=C(c3ccc(C#N)cc3)N(Cc3ccco3)C=C2C1=O (stereo not drawn) | inactive | – | inactive | inactive |
